This note sets out measurements from ChEMBL document CHEMBL4513216, “Probing the Open Global Health Chemical Diversity Library for Multistage-Active Starting Points for Next-Generation Antimalarials” (ACS Infect Dis, 2020).

Among all 69,000 compounds or so, about 8,600 (12%) showed an effect of 50% or more. Shown is part of a subset that was picked to be rich in strong results.

This assay deals with Plasmodium berghei. In words: Screen against P. berghei liver stage (PbLuc), transformed with Luciferase, at 10uM. The format is functional, HepG2. To be noted: tested at 10 uM.
On to `COc1ccc(C[C@H]2CN(c3cc(OC)ncn3)CC[C@H]2OC)cc1`, for which the INHIBITION was 74.8%.
Consider `c1cncc(-c2noc(CCNc3ncnc4c3CCNCC4)n2)c1`, for which the INHIBITION is 19.4%.
For the compound `CN1CC(C(=O)N2CCC(Oc3ccccc3Cl)CC2)CC1=O` (stereo not given), the INHIBITION worked out at 35.5%.
Turning to `Cc1ccc(N2CCC3(CC2)CC(OCC(=O)N(C)C)CO3)nn1` (stereo not given), the INHIBITION is on record as 29%.
Regarding `Cc1ccc(-c2ncc(C(=O)N3CCC[C@H](N)C3)c(O)n2)cc1`, the INHIBITION worked out at 42.2%.
Take `Cc1ccnc(C2CCN(C(=O)c3cnn(C)c3)C2)n1` (stereo not given): the INHIBITION turned out to be 48.4%.
Consider `Cc1cnn(CC(C)NCc2csc(-c3ncccn3)n2)c1` (stereo not given), for which the INHIBITION came to -3.2%.
To `N#CC(NC(=O)CC(F)(F)F)c1ccsc1` (stereo not given) belongs -3.68%; to `O=C(NCc1ccccc1Cn1cncn1)N1CCCC1`, -33.3%.
Regarding `COCCN1C(=O)CCC12CCN(c1ncc(F)cn1)CC2`, the INHIBITION is 14.1%.
`CC(C)C[C@H](N)COc1cccc(F)c1Oc1cccc(Cl)c1`: the INHIBITION is on record as 83.3%.
As to `CC(C)c1cc(C(=O)N2CCN(Cc3ccc(C#N)cc3)CC2)n[nH]1`, the INHIBITION is 82.5%.
Take `CC(C)N(C)C(=O)c1ccc(CNc2ncc(C#N)cc2Cl)cc1`: the INHIBITION is on record as 44.5%.
Take `CNC(=O)[C@@]12CCC3(CCN(C(=O)COC)CC3)[C@@H]1CN(S(C)(=O)=O)C2`: the INHIBITION is -16.2%.
To `Cc1cnn(C2CN(CC(O)c3ccc(F)cc3)C2)c1` (stereo not given) belongs -30.1%; to `COc1cccc(CN(C)C(=O)CSc2ccc3c(c2)OCCO3)c1`, -45.8%.
With `CN(Cc1nnn(CC2CC2)n1)C(=O)c1ccccc1`, the INHIBITION came out at 1.74%.
Next, `Cc1n[nH]c(C)c1NC(=O)NCc1ccccn1`: 8.59%; `O=C(Nc1ccc(F)cc1)N1CCN(Cc2noc(C3CC3)n2)CC1`: -3.2%; `CC(C(=O)NCc1ccc(N2CCCCCC2)nc1)n1cncn1` (stereo not given): 31.2%.
For the compound `Cc1nc(CCN2CCC(Oc3ccccc3F)CC2)c(C)s1`, the INHIBITION is reported as 82.4%.
For the compound `Cn1cc(CN2CCOC(c3cccc(-c4cccc(F)c4)n3)C2)cn1` (stereo not given), the INHIBITION is 23.9%.
With `COc1ccc(NC2(C(=O)N3CCn4cncc4C3)CCCC2)cc1`, the INHIBITION was determined as 18.5%.
Consider `COCCC(=O)Nc1nccn1Cc1ccc(Br)cc1`, for which the INHIBITION is reported as 23.9%.
Turning to `CC1(C(=O)N2CCN(C3CCCC3)CC2)CNCCO1` (stereo not given), the INHIBITION is reported as -21.4%.
Next, `COc1cccc(N2CCN(C(C(=O)O)c3ccc(OC)nc3)CC2)c1` (stereo not given): 65.7%; `CC(=O)N1CCC2(CCCN(C(=O)c3ccc(Cl)c(C(F)(F)F)c3)C2)C1` (stereo not given): 28.7%.
Next, `O=C(O)CC(CC(=O)NCc1ccsc1)c1cccs1` (stereo not given): -24%.
As to `CC(C)C(NC(=O)c1cnc(N2CCOCC2)nc1)c1cccs1` (stereo not given), the INHIBITION stood at 38.7%.
Take `Cc1nnc(N2CCc3cncnc3C2)c(C#N)c1C`: the INHIBITION is -5.08%.
To `CCOc1cc(C)nc(N2CCN(Cc3nccn3CC)CC2)n1` belongs 50.8%; to `CCSc1nnc([C@@H](N)CC(C)C)o1`, -4.56%.
Regarding `O=C(CC1CC1)N1CC[C@@H]2[C@H](CC1)N(Cc1cccnc1)CCS2(=O)=O`, the INHIBITION was -35%.
Take `Cc1cnn(CC(C)NCc2ccccc2OCc2cccnc2)c1` (stereo not given): the INHIBITION was 13.3%.
Consider `NC(=O)c1ccc(N2CCCCC2)c(NC(=O)c2cc(F)ccc2F)c1`, for which the INHIBITION was found to be 93.1%.
For `O=C1COC2(CCN(Cc3nccs3)CC2)CN1c1ccccc1`, the INHIBITION is given as 35.6%.
As for `Cc1nc(CN2CCCC(Nc3ncnc4c3CCC4)C2)no1` (stereo not given), the INHIBITION is recorded as 85.1%.
Regarding `Cc1ccc(Cl)cc1NCc1nc2[nH]c(C)c(C)c(=O)n2n1`, the INHIBITION was 18.3%.
Next, `Cc1nc(N2CC[C@@H](c3ccc4ccccc4c3)[C@H](O)C2)no1`: 31.2%; `O=C(CCn1cncn1)N1CCC2(CC1)[C@H](O)C[C@@H]2OCCO`: 12.7%.
`O=C1NCCN1CCNCC1(O)CCCN(CCC2CCCCC2)C1=O` (stereo not given): the INHIBITION is -48.7%.
Consider `CC(C)c1noc(C(C)S(=O)(=O)Cc2nc(C3CC3)no2)n1` (stereo not given), for which the INHIBITION is reported as 70%.
On to `COc1coc(C(=O)Nc2nc(C)cs2)cc1=O`, for which the INHIBITION amounted to 5.03%.
On to `CNC(=O)NC(=O)CCSc1ccccc1Cl`, for which the INHIBITION was 41.8%.
Consider `O=S(=O)(CCN1CCCC1Cn1cncn1)c1ccccc1` (stereo not given), for which the INHIBITION is on record as -43.6%.
As to `Cc1nn(C)cc1S(=O)(=O)NCC(c1ccccc1)N1CCCCCC1` (stereo not given), the INHIBITION amounted to 36.7%.
For `c1cncc(COC[C@H]2CC[C@H]3[C@H](CCN3Cc3cccs3)O2)c1`, the INHIBITION is on record as 31.8%.
`COc1ccc(C2=CCN(C(=O)C3CCCN(C(C)=O)C3)CC2)cc1` (stereo not given): the INHIBITION is reported as 1.78%.
Turning to `CC1CCN(c2ncc(-c3ccccc3F)c(-c3nccn3C)n2)CC1`, the INHIBITION came to 72.05%.
With `CSCC(C)(O)CNC(=O)c1cc(Cl)ccc1Cl` (stereo not given), the INHIBITION was -21.3%.
As for `Cn1c(N)nnc1SCc1c(F)cccc1Br`, the INHIBITION is reported as 55.4%.
To `CC1(C)CNC(=O)c2nc(CCCN3CCCC3)[nH]c2C1` belongs 83.2%; to `COc1cccc2c1OCC(CNC(=O)Cc1c(C)nc(N)nc1C)C2` (stereo not given), -13%.
Turning to `Cc1nn(C)cc1CN1CCCC(n2c(=O)oc3ccc(Cl)cc32)C1` (stereo not given), the INHIBITION came to 36%.
As to `Cc1cc(C(=O)N2CCCC2c2c(C)nn(C)c2C)no1` (stereo not given), the INHIBITION is listed as 23.5%.
